# A number with no mark means an inactive call. No rule for the calls is given here.
# Target: Lethal factor (Bacillus anthracis) (UniProt P15917)
# Test: Lethal factor protease inhibitors, Bacillus anthracis, multiplex microsphere cleavage assay, validation set (AID 588461)
# Settings: flow cytometry, at 10 µM, hits give high values
# Sequence of Lethal factor (Bacillus anthracis) (P15917 whole entry, looked up): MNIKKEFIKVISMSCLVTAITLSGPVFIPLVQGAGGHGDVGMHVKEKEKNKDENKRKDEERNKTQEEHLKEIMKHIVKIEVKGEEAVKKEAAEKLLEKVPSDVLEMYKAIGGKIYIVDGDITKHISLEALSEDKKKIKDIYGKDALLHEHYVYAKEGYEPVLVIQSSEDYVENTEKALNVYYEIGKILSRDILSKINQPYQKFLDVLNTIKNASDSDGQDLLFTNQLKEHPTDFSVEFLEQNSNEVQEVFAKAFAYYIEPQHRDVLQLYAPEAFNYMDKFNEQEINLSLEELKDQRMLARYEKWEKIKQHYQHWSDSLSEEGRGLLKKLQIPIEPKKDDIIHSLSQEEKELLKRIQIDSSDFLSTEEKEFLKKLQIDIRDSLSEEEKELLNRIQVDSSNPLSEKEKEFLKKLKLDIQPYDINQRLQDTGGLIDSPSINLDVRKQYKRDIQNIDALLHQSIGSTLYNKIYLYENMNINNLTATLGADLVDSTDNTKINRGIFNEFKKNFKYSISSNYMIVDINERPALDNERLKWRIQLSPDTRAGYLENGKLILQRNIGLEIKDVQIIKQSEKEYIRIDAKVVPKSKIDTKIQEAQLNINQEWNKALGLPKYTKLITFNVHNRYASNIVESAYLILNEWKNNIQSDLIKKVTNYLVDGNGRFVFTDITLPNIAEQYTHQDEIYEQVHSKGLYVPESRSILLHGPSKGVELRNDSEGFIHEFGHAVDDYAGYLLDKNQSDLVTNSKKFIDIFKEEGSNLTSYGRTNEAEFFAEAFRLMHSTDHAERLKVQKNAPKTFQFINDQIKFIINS
row,SMILES,inhibition
1,O=C1C(Cc2c[nH]c3ccccc23)NC(=S)N1Cc1ccccc1 (stereo not given),-1.8%
2,CC(=O)C1=C(O)C(=O)OC1c1ccc(C)cc1 (stereo not given),-4.5%
3,Cc1cc(/C=N/O)c(C)n1-c1ccc(Br)cc1,0.9%
4,CCOC(=O)c1c(C)oc2c1C(=O)c1ccccc1C2=O,-9.3%
5,CCC(C(=O)Nc1ccc2c(c1)OCCO2)c1ccccc1 (stereo not given),-1.8%
6,Cc1ccc2c(c1)OC(=O)CC2c1ccccc1 (stereo not given),-4.4%
7,O=C(COc1cc(O)c2c(=O)c3ccccc3oc2c1)OCc1ccccc1,1.6%
8,N#CCC(N)=C(C#N)C#N,-6%
9,CC(C)(C)C(=O)NCCCNc1ccc([N+](=O)[O-])cc1,3.3%
10,O=C1C(Cc2ccccc2)NC(=S)N1c1ccccc1 (stereo not given),-7.8%
11,Cn1cc(CN2CCCC(CO)(Cc3cccc(Cl)c3)C2)cn1 (stereo not given),-5.4%
12,Cc1nnc(NS(=O)(=O)c2ccc(N)cc2)s1,-2.8%
13,COc1ccc2c(c1)[nH]c1c(=O)n(Cc3ccccn3)cnc12,-4.7%
14,CCOC(=O)C1=C(C)N[C@@]2(O)c3ccccc3C(=O)[C@@]12O,-1.2%
15,COc1ccccc1NC(=O)N1CCc2[nH]c3ccc(Cl)cc3c2C1,-0.7%
16,O=c1c2[nH]c3ccccc3c2ncn1CCC1=CCCCC1,-3.1%
17,NS(=O)(=O)c1cc(C2(O)NC(=O)c3ccccc32)ccc1Cl (stereo not given),-7.1%
18,COc1ccc(/C=C2\CC/C(=C\c3ccc(OC)c(OC)c3)C2=O)cc1OC,-5.9%
19,CCN(Cc1cnn(C)c1)Cc1nc(C(c2ccccc2)c2ccccc2)no1,-3.7%
20,O=C1NC2(Nc3ccccc31)C(=O)Nc1ccc(Br)cc12 (stereo not given),6.8%

row,SMILES,inhibition
1,C=CCn1c(N2CCCCCC2)nc2c1c(=O)n(C)c(=O)n2C,-4.7%
2,CC(CCCC(C)(C)O)NC(=O)c1ccc(OC2CCN(C(=O)C3CC3)CC2)cc1 (stereo not given),1%
3,C=CCc1cccc2cc(C(=O)Nc3ccc(CC(=O)O)cc3)c(=O)oc12,0.8%
4,COCC(C)NC(=O)c1ccc(CN2CCc3ccccc3C2)cc1 (stereo not given),-7.8%
5,COc1ccc(-c2c(C)c3ccc(OCC(C)=O)cc3oc2=O)cc1,1.2%
6,Cc1ccc(C(=O)N2CC3(C(C)C)CN(C(=O)c4ccc(C)cc4)CC(C(C)C)(C2)C3=O)cc1,-2.5%
7,O=C(CCNNC(=O)c1ccncc1)NCc1ccccc1,5.5%
8,COc1ccc(C2=C(CN(C)C)C(c3ccccc3)c3ccccc3O2)cc1 (stereo not given),-2.3%
9,CC1(C#CC[N+]2(C)CCCCC2)CCC2C(O1)c1ccccc1OC2(C)C (stereo not given),-2.1%
10,CCCN1CCC(NC(=O)Nc2ccc(Br)cc2)CC1,-2%
11,COc1ccc(C(=O)Nc2ccc(OC)c([N+](=O)[O-])c2)cc1Br,8.3%
12,CCCC(=O)Nc1ccc(OCC(O)CNC(C)C)c(C(C)=O)c1 (stereo not given),-26.9%
13,Cc1ccc2c(c1)C(C)(C)[C@]1(C)NC(=O)CCN21,0%
14,COc1ccc(C=NCC2COc3ccccc3O2)cc1OC (stereo not given),-3.2%
15,O=[N+]([O-])c1ccc(O)c2ncccc12,-2.8%
16,CCOC(=O)C1C(=O)OC2(CCOC(C)(C)C2)C1C(=O)OCC (stereo not given),-0.1%
17,CC1=NS(=O)(=O)c2cc(Cl)ccc2N1,-1.8%
18,O=C(OCC1OC2OC3(CCCCC3)OC2C2OC3(CCCCC3)OC12)c1ccccc1 (stereo not given),-2.2%
19,Nc1ccc(-c2nc3ncccc3o2)c(Cl)c1,-10.9%
20,CC1(C)CC(=O)c2c(nc3ccccc3c2N)C1,7.9%
